Compound activity (PubChem)
Pf growth 48h – P. falciparum growth inhibition at 48 hours (one generation). P. falciparum luciferase growth in erythrocytes, 48 h. Potency, µM (doses to about 28.7 µM), inactives show top-dose activity change, negative = inhibition, usual class: inhibitors. 5.9% of 310,000 active. AID 504832; also: potency is read from the fitted curve at half-maximal effect; % is scaled to controls: 0 for no effect and ±100 for the full control effect
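In quantitative HTS format, infected erythrocytes bearing luciferase-reporter parasites were treated for a single generation at 37 C. Luminescence after adding detection reagent served as the growth measure.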
CHX counter – affects cycloheximide protein synthesis inhibition readout, counter-screen | cell reporter, cycloheximide protein synthesis inhibition counterscreen | 12% of 300,000 active | AID 2314 | max response, %; in the data active = max response mostly above about 13%, no sharp cut-off; inactive = mostly below about 14%; also: read at 38.3 µM for the half of the compounds with a filed dose; 0% is about no effect
Shiga inhibitor – inhibitors of Shiga toxin in Vero cells; inhibition, % at 38.7 µM; Vero cells, Shiga toxin protein synthesis inhibition reporter; 9.2% of 290,000 active; in the data active = inhibition mostly above about 28%, no sharp cut-off; inactive = mostly below about 43%; also: 0% is about no effect
Pf growth 96h – P. falciparum growth inhibition at 96 hour, primary screen for plastid delayed-death inhibitors; P. falciparum luciferase reporter growth, 96 h; Potency, µM (titrated, usually from 28.7 µM), inactives show at the highest dose activity change, negative = inhibition, most hits filed as inhibitors; 6.9% of 320,000 active; AID 504834; also: potency is read from the fitted curve at half-maximal effect; % is scaled to controls: 0 for no effect and ±100 for the full control effect
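Luminescence readout: decreased luciferase signal marks inhibited growth of reporter-expressing P. falciparum in infected red cells (2% hematocrit, 0.05% parasitemia final), exposed to compound two generations (96 h, 37 C, 5% CO2).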
The depositor's hits bear a star; ? = inconclusive; . = no result shown. Compounds with a hit are over-represented: about 21% of the library has one in this group of screens. Unless noted, calls follow the shape of the dose curve; as a rule, active = well fitted inhibition curve with a large enough effect; inconclusive = small, poorly fitted or top-dose-only effect, or another doubt; inactive = no such curve, though single readings can be large or run the other way.

SMILES | Pf growth 48h | CHX counter | Shiga inhibitor | Pf growth 96h
C=C1CC[C@@]23CC[C@]4(C)[C@@](OC2=O)([C@@H]3C1)[C@H]1O[C@H]1C1[C@@]2(C)CC[C@H](O)C(C)(C)C2CC[C@]14C (stereo partly drawn) | ? | . | . | 33%
COc1ccc(-c2onc(C)c2-c2ccc(C(=O)OC(C)C)o2)c(O)c1 | 1.3µM* | -6 | -18 | -9%
CC(=O)Nc1ccc(NC(=O)c2ccc(COc3ccccc3Br)o2)cc1 | 1% | 2 | -3 | 3%
Cc1ccc(C(=O)NCCNC(=O)Cc2ccccc2)cn1 | 16% | -2 | -8 | 1%
CC1CCN(C(=O)Cn2nnc(-c3ccc(C(C)C)cc3)n2)CC1 | 8% | -5 | -5 | ?
COc1ccc(S(=O)(=O)Nc2ccccc2C(=O)N2CCOCC2)cc1Br | 4% | -3 | -13 | -6%
COc1ccc(-c2nc(NC(=O)CSc3nnc(C)s3)ns2)cc1 | 40% | 34* | 33* | 152%
O=C(COC(=O)CCc1nc2ccccc2c(=O)[nH]1)Nc1ccc2c(c1)OCO2 | 22% | -1 | -8 | 31%
COc1ccc(NC(=O)C2CCCN(C(=O)Nc3ccc(F)cc3)C2)cc1 (stereo not drawn) | -3% | -2 | -5 | 2%
O=S(=O)(Nc1ccc(N2CCCCC2)cc1)c1ccccc1F | ? | 16* | 36 | ?
Cn1c(SCc2ccccc2)nnc1-c1cnccn1 | 13% | 37* | 97* | 2%
N#C/C(=C\c1ccccc1O)C(=O)Nc1cccnc1 | ? | 46* | 57* | ?
CCN(CC)c1ncc(C#N)c(N)n1 | 37% | -1 | -5 | 28%
O=C(Cn1cnc2ccccc21)N/N=C/c1ccccc1[N+](=O)[O-] | 10% | 4 | 14 | -6%
CCCSc1nc(N)nc(-c2cccs2)c1C#N | 54% | 35* | 84* | -5%
Cc1ccc(C(=O)NCCN2C3=NC[C@H](C(C)C)N3C[C@H]2Cc2ccc(O)cc2)cc1Br | 4.7µM* | 3 | -6 | 2.6µM*
Cc1ccc(CN2CCN(/N=C/c3ccc(C)s3)CC2)cc1 | 19% | -3 | -14 | ?
CSc1ccc(-c2nnn(Cc3ccccn3)n2)cc1 | 118% | 19* | 79* | ?
COc1cc(OC)cc(-c2nnc3n2N=C(c2ccccc2OC)CS3)c1 | . | -2 | -7 | .
O=C(N/N=C/C=C/c1ccccc1)c1cccnc1 | 0% | -1 | 30* | 0%
CC(=O)c1sc(Nc2nc3ccc(F)cc3s2)nc1C | -9% | 52* | 97* | ?
Cc1[nH]n(-c2cccc(Cl)c2)c(=O)c1C=NCc1ccco1 | 141% | 43* | 107* | -4%
Cc1ccc(S(=O)(=O)Nc2nc3ccccc3nc2NCC2CCCO2)cc1 (stereo not drawn) | 6% | -3 | 3 | 14%
COC(=O)c1ccc(CNC(=O)CCc2c[nH]c3ccccc23)cc1 | 7% | -3 | 4 | 11%
CC(C)CC(C(=O)Nc1ccccc1)N1C(=O)C2C3C=CC(C3)C2C1=O (stereo not drawn) | -1% | -1 | -2 | -5%
SMILES | Pf growth 48h | CHX counter | Shiga inhibitor | Pf growth 96h
C[C@H](O)[C@@H](C(=O)N1CCN(C(=O)OC(C)(C)C)CC1)n1cc(CCCCNC(=O)OC(C)(C)C)nn1 | -2% | -2 | 35 | 9%
O=C(NNc1c(F)c(F)cc(F)c1F)c1cc2ccccc2oc1=O | 9% | 50* | 112* | 15%
Fc1ccccc1OCCn1c(=S)[nH]c2ccccc21 | -15% | 24* | 28* | ?
O=C(Nc1cccnc1Cl)c1noc2c1CCc1ccccc1-2 | 396% | 34* | 92* | 4%
CCCCCC(=O)Nc1nc(C)c(-c2csc(Nc3ccccc3OC)n2)s1 | ? | 29 | -2 | 2.9µM*
Cc1cc(C(C)(C)C)ccc1OC(=O)C1=CC=CN2CCS(=O)(=O)N=C12 | 6% | . | . | -4%
COc1ccc(/C=C/CN2CCN(Cc3ccc(F)cc3)C(CCO)C2)cc1 (stereo not drawn) | ? | -2 | 20 | 23%
CC(=O)Nc1ccc(C(=O)Nc2ccc3c(c2)OCO3)cc1 | 31% | 18* | 57* | 2.3µM*
O=C(CCC(=O)c1cccs1)OCc1ccc([N+](=O)[O-])cc1 | -7% | . | . | -12%
